Several values for one entry are separate records, joined by “and”; a condition that tells them apart may be missing. Equal values may be shown once. Inconclusive results are not listed. Activity calls are given as the source filed them.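 Rule for the calls, unless noted: active = normalized viability below 100% at a tested concentration; inactive = the rest.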
Legend:
[1] = growth inhibition of DIPG glioma cells, dose response, cell-based, SU-DIPG-XVII, MIPE5.0, CellTiter-Glo, qHTS (AID 1347060; cut-off not given, nearly all actives have AC50 up to about 26 µM;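 for AC50: cells exposed to compound for 48 hours before viability readout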); details: SU-DIPG-XVII viability, CellTiter-Glo ATP luminescence
[2] = growth inhibition of DIPG glioma cells, dose response, cell-based, JHH-DIPG-1, MIPE4.0, CellTiter-Glo, qHTS (AID 1347062; cut-off not given, nearly all actives have AC50 up to about 27 µM;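 for AC50: cells exposed to compound for two days before readout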); details: JHH-DIPG-1 viability, CellTiter-Glo ATP luminescence
[3] = growth inhibition of DIPG glioma cells, dose response, cell-based, SU-DIPG-IV, MIPE4.0, CellTiter-Glo, qHTS (AID 1347063; cut-off not given, nearly all actives have AC50 up to about 30 µM;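 note: compound exposure lasted 48 hours before the viability readout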); details: SU-DIPG-IV viability, CellTiter-Glo ATP luminescence
[4] = growth inhibition of DIPG glioma cells, dose response, cell-based, SU-DIPG-XIII, MIPE5.0, CellTiter-Glo, qHTS (AID 1347064; cut-off not given, nearly all actives have AC50 up to about 23 µM;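 for AC50: cells exposed to compound for 48 hours before the viability read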); details: SU-DIPG-XIII viability, CellTiter-Glo ATP luminescence
[5] = SU-DIPG-XXV glioma cell viability, MIPE5.0 library, qHTS (AID 1347068; cut-off not given, nearly all actives have IC50 up to about 30 µM;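 for IC50: cells exposed to compound for 48 hours before viability readout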)
[6] = sensitizers of A549 cells to miR-34 induction, primary screen, imaging, A549 dox-inducible miR-34, nuclei and caspase counts (AID 1347080;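 active = compounds whose cell count with miR-34 switched on is under 0.7 times the count with it off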); details: A549 miR-34 inducible, Hoechst nuclei count, 48 h
[7] = survival rescue of mitochondrial mutant cells in low glucose, primary screen, MELAS cybrids, Rieske KO mouse fibroblasts, CellTiter-Glo (AID 1508586;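 active = mean z-score across replicates of 1.96 or higher in either the MELAS or the Rieske mutant cell line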;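 note: z relative to plate mean and SD of compound and empty wells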)
[8] = viability loss in pontine glioma line – cell-based, SU-DIPG-XXV, MIPE5.0, CellTiter-Glo, qHTS, dose response (AID 1347065; cut-off not given, nearly all actives have AC50 up to about 26 µM;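 note: cells exposed to compound for 48 hours before ATP readout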); details: CellTiter-Glo ATP luminescence
[9] = SU-DIPG-VI glioma cell viability, MIPE4.0 library, CellTiter-Glo luminescence, qHTS (AID 1347066; cut-off not given, nearly all actives have AC50 up to about 30 µM;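 note: cells exposed to compound for 48 hours before readout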); details: CellTiter-Glo ATP luminescence
[10] = modifiers of HSF1 nuclear foci, imaging, Selleck Cancer Library (AID 1347162; in the data active = plate-normalised HSF1 focus index below about 0.46); details: human cells, at 10 µM; SSMD: measured here: HSF1 foci SSMD mean; cell count: measured here: cell number; plate-normalised HSF1 focus index: stronger effect = lower value
[11] = ovarian cancer cell viability with rucaparib, profiling panel, oncology-focused library, rucaparib conditional (AID 1508598); details: patient-derived ovarian cancer cells, CellTiter-Glo viability, 144 h, stronger effect = lower value
[12] = JHH-DIPG-1 glioma cell viability, MIPE5.0 library, CellTiter-Glo luminescence, qHTS (AID 1347067; cut-off not given, nearly all actives have AC50 up to about 26 µM;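 note: cells exposed to compound for 48 hours before readout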); details: JHH-DIPG-1 glioma viability, CellTiter-Glo ATP luminescence
[13] = stronger effect = lower value, cell number ratio, induced over uninduced
[14] = measured here: relative caspase fold change +Dox/-Dox
[15] = measured here: total cells with miR-34 induction, stronger effect = lower value
[16] = measured here: total cells without miR-34 induction
[17] = MELAS cybrid survival, CellTiter-Glo 48 h, stronger effect = higher value
[18] = Rieske KO mouse fibroblast survival, CellTiter-Glo 72 h

What does the source list for `CC1(C)Cc2c(-c3ccccc3)c(-c3ccc(Cl)cc3)c(CC(=O)O)n2C1`?
AC50 [1]: 26.3 µM (active); outcome [2]: inactive; AC50 [3]: 18.7 µM (active); outcome [4]: inactive; outcome [5]: inactive; fold change [6, 13]: 0.932 (inactive); fold change [6, 14]: 1.58; cell count [6, 15]: 5140; cell count [6, 16]: 5520; z-score [7, 17]: -0.384 (inactive); z-score [7, 18]: 1.11

Which AC50 [1] does the source give for `CC(C)=CC[C@@H](O)C1=CC(=O)c2c(O)ccc(O)c2C1=O` here?
Its AC50 is 20.9 µM (active).

What about the AC50 [2] of the same compound?
Its AC50 is 0.526 µM (active).

And the AC50 [3]?
Its AC50 is 2.96 µM (active).

And the AC50 [4]?
Its AC50 is 11.8 µM (active).

What about the AC50 [8] of the same compound?
Its AC50 is 10.5 µM (active).

What about the AC50 [9] of the same compound?
The AC50 was 2.96 µM (active).

And the fold change [6, 13]?
The fold change was 1.09 (inactive) and 1.03 (inactive).

What about the fold change [6, 14] of the same compound?
Its fold change is 1.1 and 1.06.

What about the cell count [6, 15] of the same compound?
The cell count was 2290 and 4460.

And the cell count [6, 16]?
Its cell count is 2110 and 4340.

And the z-score [7, 17]?
The z-score was -1.24 (inactive).

And the z-score [7, 18]?
The z-score was 1.65.

With `CC(C)c1ccccc1Cc1cc(C(=O)Nc2ccc(S(=O)(=O)c3ccccc3C(C)(C)C)cc2)c(O)c(O)c1O` as the compound, how does the AC50 [1] read?
Its AC50 is 23.5 µM (active).

What about the AC50 [2] of the same compound?
The AC50 was 23.5 µM (active).

What about the AC50 [3] of the same compound?
The AC50 was 23.5 µM (active).

What about the AC50 [4] of the same compound?
Its AC50 is 20.9 µM (active).

What about the AC50 [8] of the same compound?
The AC50 was 23.5 µM (active).

What about the AC50 [9] of the same compound?
Its AC50 is 9.35 µM (active).

What about the fold change [6, 13] of the same compound?
Its fold change is 0.928 (inactive).

And the fold change [6, 14]?
The fold change was 0.84.

What about the cell count [6, 15] of the same compound?
Its cell count is 2090.

What about the cell count [6, 16] of the same compound?
The cell count was 2260.

What about the SSMD [10] of the same compound?
The SSMD was -1.79.

And the cell count [10]?
The cell count was 7240.

What about the plate-normalised HSF1 focus index [10] of the same compound?
The plate-normalised HSF1 focus index was 0.912 (inactive).

And the z-score [7, 17]?
Its z-score is 2.95 (active).

What about the z-score [7, 18] of the same compound?
Its z-score is -0.101.

What about the viability ([11]; at 0.000305 µM, OCI-C5x cells, with rucaparib 10 µM, 100% = cells with rucaparib alone) of the same compound?
Its viability is 105% (inactive).

And the viability ([11]; at 0.000305 µM, OCI-C5x cells, without rucaparib)?
The viability was 115% (inactive).

And the viability ([11]; at 0.000305 µM, OCI-P5x cells, with rucaparib 20 µM, 100% = cells with rucaparib alone)?
The viability was 124% (inactive).

What about the viability ([11]; at 0.000305 µM, OCI-P5x cells, without rucaparib) of the same compound?
Its viability is 124% (inactive).

And the viability ([11]; at 0.00122 µM, OCI-C5x cells, with rucaparib 10 µM, 100% = cells with rucaparib alone)?
Its viability is 103% (inactive).

What about the viability ([11]; at 0.00122 µM, OCI-C5x cells, without rucaparib) of the same compound?
The viability was 119% (inactive).

And the viability ([11]; at 0.00122 µM, OCI-P5x cells, with rucaparib 20 µM, 100% = cells with rucaparib alone)?
The viability was 117% (inactive).

And the viability ([11]; at 0.00122 µM, OCI-P5x cells, without rucaparib)?
The viability was 116% (inactive).

What about the viability ([11]; at 0.00488 µM, OCI-C5x cells, with rucaparib 10 µM, 100% = cells with rucaparib alone) of the same compound?
Its viability is 113% (inactive).

What about the viability ([11]; at 0.00488 µM, OCI-C5x cells, without rucaparib) of the same compound?
Its viability is 116% (inactive).

What about the viability ([11]; at 0.00488 µM, OCI-P5x cells, with rucaparib 20 µM, 100% = cells with rucaparib alone) of the same compound?
Its viability is 117% (inactive).

What about the viability ([11]; at 0.00488 µM, OCI-P5x cells, without rucaparib) of the same compound?
The viability was 121% (inactive).

And the viability ([11]; at 0.0195 µM, OCI-C5x cells, with rucaparib 10 µM, 100% = cells with rucaparib alone)?
Its viability is 110% (inactive).

What about the viability ([11]; at 0.0195 µM, OCI-C5x cells, without rucaparib) of the same compound?
The viability was 109% (inactive).

What about the viability ([11]; at 0.0195 µM, OCI-P5x cells, with rucaparib 20 µM, 100% = cells with rucaparib alone) of the same compound?
The viability was 118% (inactive).

What about the viability ([11]; at 0.0195 µM, OCI-P5x cells, without rucaparib) of the same compound?
The viability was 114% (inactive).

What about the viability ([11]; at 0.0781 µM, OCI-C5x cells, with rucaparib 10 µM, 100% = cells with rucaparib alone) of the same compound?
Its viability is 110% (inactive).

And the viability ([11]; at 0.0781 µM, OCI-C5x cells, without rucaparib)?
The viability was 111% (inactive).

And the viability ([11]; at 0.0781 µM, OCI-P5x cells, with rucaparib 20 µM, 100% = cells with rucaparib alone)?
Its viability is 119% (inactive).

And the viability ([11]; at 0.0781 µM, OCI-P5x cells, without rucaparib)?
The viability was 114% (inactive).

And the viability ([11]; at 0.313 µM, OCI-C5x cells, with rucaparib 10 µM, 100% = cells with rucaparib alone)?
Its viability is 101% (inactive).

What about the viability ([11]; at 0.313 µM, OCI-C5x cells, without rucaparib) of the same compound?
Its viability is 112% (inactive).

And the viability ([11]; at 0.313 µM, OCI-P5x cells, with rucaparib 20 µM, 100% = cells with rucaparib alone)?
The viability was 112% (inactive).

And the viability ([11]; at 0.313 µM, OCI-P5x cells, without rucaparib)?
The viability was 110% (inactive).

What about the viability ([11]; at 1.25 µM, OCI-C5x cells, with rucaparib 10 µM, 100% = cells with rucaparib alone) of the same compound?
The viability was 106% (inactive).

And the viability ([11]; at 1.25 µM, OCI-C5x cells, without rucaparib)?
The viability was 118% (inactive).

And the viability ([11]; at 1.25 µM, OCI-P5x cells, with rucaparib 20 µM, 100% = cells with rucaparib alone)?
Its viability is 98.8% (active).

And the viability ([11]; at 1.25 µM, OCI-P5x cells, without rucaparib)?
Its viability is 97.4% (active).

And the viability ([11]; at 5 µM, OCI-C5x cells, with rucaparib 10 µM, 100% = cells with rucaparib alone)?
Its viability is 21.8% (active).

And the viability ([11]; at 5 µM, OCI-C5x cells, without rucaparib)?
Its viability is 90.4% (active).

And the viability ([11]; at 5 µM, OCI-P5x cells, with rucaparib 20 µM, 100% = cells with rucaparib alone)?
Its viability is 10.9% (active).

And the viability ([11]; at 5 µM, OCI-P5x cells, without rucaparib)?
Its viability is 21.5% (active).

Which AC50 [1] does the source give for `Oc1ccc(-c2ccc(-c3cc(Nc4cccc(CNC5CC5)c4)n[nH]3)cc2)c(O)c1` here?
Its AC50 is 6.61 µM (active).

And the AC50 [2]?
Its AC50 is 1.66 µM (active).

What about the AC50 [3] of the same compound?
The AC50 was 4.69 µM (active).

And the AC50 [4]?
Its AC50 is 13.2 µM (active).

And the AC50 [8]?
The AC50 was 7.42 µM (active).

And the AC50 [9]?
Its AC50 is 16.6 µM (active).

What about the IC50 [5] of the same compound?
The IC50 was 26.3 µM (active).

Which results are given for `O=C1NC(=O)/C(=C/c2ccc3c(c2)OC(F)(F)O3)S1`?
outcome [1]: inactive; outcome [2]: inactive; outcome [3]: inactive; outcome [4]: inactive; outcome [8]: inactive; outcome [12]: inactive; outcome [5]: inactive; fold change [6, 13]: 0.88 (inactive) and 0.952 (inactive); fold change [6, 14]: 1.16 and 0.645; cell count [6, 15]: 8070 and 5980; cell count [6, 16]: 9160 and 6280

What does the source list for `COc1cc2nc(-c3cc(F)ccc3O)nc(N[C@@H]3CNC[C@H]3C(C)(C)O)c2cc1OC`?
AC50 [1]: 9.34 µM (active); AC50 [2]: 10.5 µM (active); AC50 [3]: 9.35 µM (active); AC50 [4]: 5.25 µM (active); AC50 [8]: 4.17 µM (active); AC50 [12]: 8.33 µM (active); IC50 [5]: 4.17 µM (active)

For `CS[C@H]1SC[C@@H]2C(=O)N(C)[C@H](C(C)C)C(=O)OC[C@H](NC(=O)c3cnc4ccccc4n3)C(=O)N[C@H](C)C(=O)N(C)[C@H]1C(=O)N(C)[C@H](C(C)C)C(=O)OC[C@H](NC(=O)c1cnc3ccccc3n1)C(=O)N[C@H](C)C(=O)N2C`, which AC50 [1] is on record?
Its AC50 is 0.00331 µM (active).

And the AC50 [2]?
Its AC50 is 0.00118 µM (active).

What about the AC50 [3] of the same compound?
The AC50 was 0.00263 µM (active).

And the AC50 [8]?
The AC50 was 0.00296 µM (active).

What about the AC50 [12] of the same compound?
Its AC50 is 0.00186 µM (active).

What about the IC50 [5] of the same compound?
Its IC50 is 0.0132 µM (active).

From PubChem BioAssay
